Screening results deposited in PubChem by Broad Institute.
The list is not random: actives were taken first. Their share in the collection is about 1.2%.
NSD2 inh = inhibitors of human histone methyltransferase NSD2. O96028. NSD2 peptide methylation, AlphaScreen, 120 min. inhibition, % at 12.5 µM. hit rate 0.54% among 310,000. AID 743445; in the data active = inhibition above about 50%
C2C12 statin = protects C2C12 myotubes from simvastatin toxicity; hit rate 0.78% among 330,000; rescue of ATP level, % at 7.49 µM; ATP luminescence, 48 h; scaled: DMSO 0, geranylgeraniol control 100;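 active = mean ATP rescue above about 67%, or every replicate alone reaching that limit, limit read from the data, passing the limit was not always enough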;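 note: myotubes were challenged with 10 µM simvastatin during compound exposure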
PglD inh = PglD (C. jejuni) enzyme inhibition; hit rate 0.098% among 360,000; purified PglD enzyme, DTNB colorimetric CoA detection; inhibition, % at 12.5 µM; in the data active = inhibition above about 16%, passing the limit was not always enough
miR-122 sensor = miR-122 inhibition in Huh7 cells. activation (reporter increase), % at 12.5 µM. Huh7 miR-122 Renilla luciferase sensor, 48 h; neutral wells = 0, positive control = 100. hit rate 0.3% among 340,000. AID 602342;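 active = mean replicate activation score at least 90 and every replicate individually at or above 90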;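 note: higher luciferase means less miR-122 activity so hits act as miR-122 inhibitors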
Numbers stand for hits; [ ] = dose if it differs, or a comment.

For COc1cccc(-c2ccc3n(c2=O)C[C@@H]2[C@@H](CO)[C@H](C(=O)N(C)C)N(CC4CC4)[C@H]32)c1 the results were C2C12 statin inactive, PglD inh inactive and miR-122 sensor inactive.
Cc1noc(C)c1NC(=O)N(C)C[C@@H]1Oc2ccc(NC(=O)NC3CCCCC3)cc2CC(=O)N([C@H](C)CO)C[C@@H]1C was read as C2C12 statin inactive, PglD inh inactive and miR-122 sensor inactive.
Screening CCc1ccc(NC(=S)N2CCC(NC(=O)C3CCCCC3)CC2)cc1 returned NSD2 inh inactive, C2C12 statin inactive and miR-122 sensor inactive.
Screening COc1ccc(-n2c(C)cc(C=O)c2C)cc1Cl returned NSD2 inh inactive, C2C12 statin 102, PglD inh inactive and miR-122 sensor inactive.
For Cc1sc2ncn(CC(=O)N(CC(=O)NC3CCCC3)Cc3cccs3)c(=O)c2c1C the results were NSD2 inh inactive, C2C12 statin inactive, PglD inh inactive and miR-122 sensor 123.3.
O=C(C[C@@H]1CC[C@@H]2NC[C@H](O)COC[C@H]2O1)NCc1ccc2c(c1)OCO2 was read as C2C12 statin inactive, PglD inh inactive and miR-122 sensor inactive.
For O=C(COC(=O)C1CCN(S(=O)(=O)c2cccc3cccnc23)CC1)c1ccc(F)cc1 the results were NSD2 inh inactive, C2C12 statin 96, PglD inh inactive and miR-122 sensor inactive.
Screening O=C1NC(c2cccc3ccccc23)Nc2ccccc21 (configuration not stated) returned NSD2 inh inactive and miR-122 sensor 150.
For C[C@@H]1CN([C@H](C)CO)C(=O)c2cc(C#CC3CCCCC3)cnc2O[C@@H]1CN(C)C(=O)Cc1ccccn1 the results were C2C12 statin inactive, PglD inh inactive and miR-122 sensor inactive.
Screening C[C@@H]1CCCCO[C@H](CN(C)C(=O)Nc2ccc3c(c2)OCO3)[C@H](C)CN([C@@H](C)CO)C(=O)c2cc(NC(=O)Nc3ccccc3)ccc2O1 returned PglD inh inactive and miR-122 sensor inactive.
`C=CCN1C(=O)C2C(C(=O)NC)C3C=CC2(O3)C1C(=O)NCc1ccc(OC)cc1` (configuration not stated) gave NSD2 inh inactive, C2C12 statin 105, PglD inh inactive and miR-122 sensor inactive.
`COc1ccc(N2CCN(C(c3cc(OC)ccc3OC)c3nnnn3CC3CCCO3)CC2)cc1` (configuration not stated) gave NSD2 inh inactive, C2C12 statin 79, PglD inh inactive and miR-122 sensor inactive.
O=c1[nH]c(=O)c2[nH]c(=O)n(-c3ccccc3)c2[nH]1 was read as C2C12 statin inactive and miR-122 sensor inconclusive.
For CCN(CC)S(=O)(=O)c1ccc(NC(=O)c2ccccc2N(C)S(C)(=O)=O)cc1 the results were NSD2 inh inactive, C2C12 statin inactive, PglD inh inactive and miR-122 sensor inactive.
CC(=O)c1cccc(NC(=O)NCc2cccs2)c1 was read as C2C12 statin inactive, PglD inh inactive and miR-122 sensor 103.3.
For CC1(C)Cc2c(C#N)c(N)n(-c3ccccc3)c(=O)c2CO1 the results were NSD2 inh inactive, C2C12 statin 82, PglD inh inactive and miR-122 sensor inactive.
Screening O=C(COc1ccccc1)Nc1ccc(S(=O)(=O)N2CCCC2)cc1 returned C2C12 statin 116, PglD inh inactive and miR-122 sensor inactive.
For COc1ccc(-n2c(SCC(=O)Nc3ccc4c(c3)OCO4)nc3ccccc3c2=O)cc1 the results were NSD2 inh inactive, C2C12 statin 118.4 and miR-122 sensor inactive.
`Cn1cnc(S(=O)(=O)N2C[C@@H](O)COC[C@H]3O[C@@H](CC(=O)NC4CCCC4)CC[C@@H]32)c1` gave C2C12 statin inactive, PglD inh inactive and miR-122 sensor 127[16.7 µM].
Screening C[C@@H]1CN([C@H](C)CO)C(=O)c2cc(NC(=O)Cc3ccccc3)ccc2O[C@@H](C)CCCCO[C@@H]1CN(C)C(=O)c1ccccc1 returned PglD inh inactive and miR-122 sensor inactive.
Screening CSCCC(NC(=O)c1cccc(C)c1)C(=O)OCC(=O)N1CCOCC1 (configuration not stated) returned NSD2 inh inactive.
`CNC(=O)c1cccn1-c1ccsc1C(=O)OC` gave NSD2 inh inactive, C2C12 statin inactive, PglD inh inactive and miR-122 sensor inactive.
Screening C[C@@H]1CN([C@@H](C)CO)C(=O)c2cccc(NC(=O)C3CCOCC3)c2O[C@H]1CN(C)CC1CCCCC1 returned C2C12 statin inactive, PglD inh inactive and miR-122 sensor inactive.
Screening O=C1CSC(=Nc2ccccc2)N1 returned NSD2 inh inactive, C2C12 statin 95, PglD inh inactive and miR-122 sensor inactive.
